An excerpt weighted towards active compounds, which were near 3% of everything screened.
PAX8 reporter = PAX8 transcriptional activity inhibition; AID 652154; 1.2% of 360,000 active; inhibition, % at 12.6 µM; RMG-I TPO-luciferase reporter, SteadyGlo, 24 h;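 active = mean replicate inhibition at least 60% with every replicate also reaching 60%; inconclusive = only one of the two criteria is met; inactive = mean below 60% and not all replicates reaching 60%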;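 also: luciferase light reporting Pax8 driven TPO promoter activity; plate controls were median of neutral control wells for no effect and mitoxantrone controls for full effect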
ABHD5-PLIN5 inh = inhibitors of human ABHD5-perilipin-5 interaction; Q00G26+Q8WTS1; Split G. princeps luciferase complementation, luminescence, 4 h; inhibition, % at 4 µM; 0.78% of 360,000 active;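 active = inhibition above the mean inhibition across every tested compound plus 3 SD, cut at about 22% in these data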;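 also: 0% = DMSO only wells and the 100% control is not disclosed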
Target sequence (Q00G26 whole entry, looked up): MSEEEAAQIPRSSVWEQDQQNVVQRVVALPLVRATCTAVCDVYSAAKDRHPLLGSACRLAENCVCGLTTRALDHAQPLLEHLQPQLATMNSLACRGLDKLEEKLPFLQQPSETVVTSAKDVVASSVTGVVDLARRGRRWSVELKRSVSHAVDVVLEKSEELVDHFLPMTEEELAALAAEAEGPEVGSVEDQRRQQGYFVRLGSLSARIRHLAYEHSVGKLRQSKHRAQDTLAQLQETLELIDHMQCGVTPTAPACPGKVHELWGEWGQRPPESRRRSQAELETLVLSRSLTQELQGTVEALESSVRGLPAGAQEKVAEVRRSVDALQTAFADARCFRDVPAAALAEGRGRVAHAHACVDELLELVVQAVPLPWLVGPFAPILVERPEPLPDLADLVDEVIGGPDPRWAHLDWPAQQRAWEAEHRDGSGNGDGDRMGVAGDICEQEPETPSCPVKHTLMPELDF
Target sequence (Q8WTS1 whole entry, looked up): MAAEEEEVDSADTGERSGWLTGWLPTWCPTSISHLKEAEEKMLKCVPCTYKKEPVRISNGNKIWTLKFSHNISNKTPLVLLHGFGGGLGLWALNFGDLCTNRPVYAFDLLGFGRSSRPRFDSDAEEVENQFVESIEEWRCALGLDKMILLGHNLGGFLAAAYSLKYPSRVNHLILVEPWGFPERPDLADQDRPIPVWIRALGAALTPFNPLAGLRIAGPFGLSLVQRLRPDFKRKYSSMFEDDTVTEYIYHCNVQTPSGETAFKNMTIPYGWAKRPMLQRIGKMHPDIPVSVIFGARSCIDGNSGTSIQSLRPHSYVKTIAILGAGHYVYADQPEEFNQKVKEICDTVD
Peg3 prom inh-1 = reduces Peg3 promoter-driven luciferase expression in HeLa | HeLa PEG-Prom luciferase reporter, luminescence, overnight | inhibition, % at 20 µM | 1.7% of 360,000 active | AID 588405;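 active = inhibition of at least 50% at 20 µM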
Shn3 inh set2 = Schnurri-3 reporter inhibition in Clone20 osteoblasts; Clone20 osteoblast Shn3 3'UTR firefly luciferase, 24 h; inhibition, % at 12.5 µM; 0.52% of 360,000 active; AID 588674;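 active = mean inhibition of at least 75% with every replicate also reaching 75%; inconclusive = mean inhibition at least 75% but some replicate below; inactive = mean inhibition below 75%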;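 also: 0% = median of neutral control wells and 100% = pilot-screen positive control compound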
EWS-Fli block = blocks EWS/Fli oncoprotein-driven transcription; A673 NR0B1-luciferase reporter, viability-normalised; inhibition, % at 12.6 µM; 0.67% of 350,000 active; AID 651661;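 active = mean inhibition of at least 50% after viability correction, with every replicate also passing that limit; inconclusive = mean reaches 50% but only one of two replicates passes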;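 also: firefly luciferase signal divided by Alamar Blue viability fluorescence both relative to DMSO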
MITF TRPM1 inh = MITF TRPM1 promoter inhibition in SK-MEL-5 cells | SK-MEL-5 TRPM1 promoter luciferase, 24 h | inhibition, % at 12.5 µM | 0.83% of 330,000 active;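 active = mean inhibition across replicates of 60% or more, whatever share of single replicates reaches that level; inconclusive = some that reach 60%, reason not given; inactive = mean inhibition across replicates below 60%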
Peg3 prom inh-2 = confirmation of Peg3 promoter inhibitors; shares compounds with Peg3 prom inh-1; HeLa PEG-Prom luciferase reporter, luminescence, overnight; inhibition, % at 20 µM; 84% of 1,300 active; AID 602417;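 active = at 20 µM dose, 40% or more inhibition averaged across four replicates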
Numbers without * were called inactive; ? = inconclusive; nt = no result shown.

SMILES	PAX8 reporter	ABHD5-PLIN5 inh	Peg3 prom inh-1	Shn3 inh set2	EWS-Fli block	MITF TRPM1 inh	Peg3 prom inh-2
O=C(N/N=C/c1ccccc1Cl)c1n[nH]c2c1CCCC2	77*	2	78*	54	14	67*	16
CCCCCc1ccc(OCCCC[n+]2cccc(C)c2)c(CCCCC)c1	94*	9	97*	79	33	79*	97*
Cc1ccc(-c2nnc(N3CCN(c4ccccn4)CC3)c3ccccc23)cc1	nt	1	77*	71	nt	15	84*
COc1ccc(NC(=O)Nc2ccc3c(c2)[C@H]2C[C@H](CC(=O)N4CCc5ccccc5C4)O[C@@H](CO)[C@H]2O3)cc1	3	nt	nt	nt	7	nt	nt
CCCCN(CC)C(=O)CSc1nc2n[nH]c(C)c2c(=N)n1-c1cccc(C)c1	50	3	53*	14	12	1	43*
Cc1cc(C)nc(N(C#N)CN2C(=O)c3ccccc3C2=O)n1	nt	7	12	4	-10	-5	nt
O=C1N[C@@H](c2ccccc2)COC(=O)[C@@H](Cc2ccc(F)cc2)CC/C=C/C[C@H]1CC(=O)N(CCO)Cc1ccccc1	1	4	52*	-5	-11	-2	47*
CC1(C)CC(NC(=O)c2cccc(S(=O)(=O)N(Cc3ccccc3)c3ccccc3)c2)CC(C)(C)N1	14	-2	84*	13	19	57	92*
COc1ccc(Oc2c(Cl)cnn(-c3ccc(C)cc3)c2=O)cc1	nt	0	7	16	nt	3	nt
CCN(Cc1ccccc1)S(=O)(=O)c1ccc(C(=O)N(CCCN(C)C)c2nc3cc4c(cc3s2)OCO4)cc1	-4	16	87*	26	15	93*	99*
COc1ccc2sc3cccc(NCCN(C)C)c3c(=O)c2c1	-38	17	97*	-11	-25	nt	66*
Cc1cc(C)c2sc(N(CCCN(C)C)C(=O)c3ccc(S(=O)(=O)N4CCCc5ccccc54)cc3)nc2c1	18	11	102*	-1	32	83*	99*
CCOC(=O)c1c(SCCN2CCCCC2)n(-c2ccccc2)c(=S)n(-c2ccccc2)c1=O	-14	12	108*	81	79*	99*	99*
O=C(O)c1cccc(Nc2ccc3nonc3c2[N+](=O)[O-])c1	5	-5	14	-13	-2	-11	nt
O=C(c1ccc2c(c1)OCO2)N1CC2(C1)[C@H](c1ccccc1)[C@@H](CO)N2C(=O)C1CCC1	7	nt	nt	nt	5	nt	nt
C[C@@H]1CN([C@H](C)CO)C(=O)c2cc(NC(=O)Cc3ccccc3)ccc2O[C@@H](C)CCCCO[C@@H]1CN(C)CC1CCCCC1	18	nt	nt	nt	40	nt	nt
c1ccc(OCCNc2nc(NCC3CC3)nc3cc(-c4ccccc4)sc23)cc1	54	-3	47	64	3	nt	nt
Cc1cc(C)c(S(=O)(=O)Nc2ccc3c(c2)CCC3)c(C)c1	12	-6	51*	30	3	4	41*
CCN(CC)S(=O)(=O)c1cccc(C(=O)N/N=C/c2cc(OC)c(O)c(OC)c2)c1	18	0	17	-3	nt	-4	nt
CCc1nc2ccccc2c(C(=O)OCC(=O)Nc2ccc(S(=O)(=O)N3CCOCC3)cc2)c1C	nt	-7	21	14	nt	3	nt
CC(C)(C)OC(=O)NCCCC[C@@H](C(=O)NCCCCCCCCCCC(=O)N1CCN(C(=O)OC(C)(C)C)CC1)n1cc(CCO)nn1	20	13	40	63	18	15	nt
CC(C)(C)OC(=O)NCc1ccc(CNC(=O)c2nc[nH]c2C(=O)N2CCN(C(=O)OC(C)(C)C)CC2)cc1	21	5	51*	14	24	21	28
COCC(=O)N(C)C[C@H]1Oc2cc(C#CCC(C)C)ccc2S(=O)(=O)N([C@@H](C)CO)C[C@H]1C	nt	nt	nt	nt	7	nt	nt
CC(C)NC(=O)N(C)C[C@@H]1Oc2ncc(C#Cc3ccccc3F)cc2C(=O)N([C@@H](C)CO)C[C@H]1C	nt	nt	nt	nt	3	nt	nt
C[C@@H]1CCCCO[C@@H](CN(C)C(=O)NC2CCCCC2)[C@H](C)CN([C@@H](C)CO)C(=O)c2cc(NC(=O)c3ccncc3)ccc2O1	-13	nt	nt	nt	-1	nt	nt
SMILES	PAX8 reporter	ABHD5-PLIN5 inh	Peg3 prom inh-1	Shn3 inh set2	EWS-Fli block	MITF TRPM1 inh	Peg3 prom inh-2
CC1(C)CC(NCCN2CCN(C3=CC(=C(C#N)C#N)CC(C)(C)C3)CC2)=CC(=C(C#N)C#N)C1	12	4	50*	-2	-4	0	44*
Cc1ccc(NC(CC(=O)c2ccccc2)c2ccc(F)cc2)cc1 (stereo not given)	nt	-4	-79	-15	nt	-51	nt
COc1ccc2c3c([nH]c2c1)[C@@H](CO)N(C(=O)Nc1ccccc1F)CC31CN(C(C)=O)C1	nt	nt	nt	nt	9	nt	nt
S=C(Nc1ccccc1)Nc1ccc(OCc2ccc(Cl)cc2Cl)cc1	nt	-7	79*	85*	nt	82*	74*
O=C(Nc1ccc2c(c1)[C@H]1C[C@H](CC(=O)N3CCCCC3)O[C@@H](CO)[C@H]1O2)NC1CCCC1	0	nt	nt	nt	5	nt	nt
Cc1ccc(/C=N/Nc2ccc(C(=O)O)cc2)s1	75*	-2	69*	50	67*	81*	62*
C[C@@H]1CCCCO[C@H](CN(C)C(=O)c2ccccc2)[C@H](C)CN([C@@H](C)CO)C(=O)c2cc(NC(=O)Cc3ccccc3)ccc2O1	13	nt	nt	nt	6	nt	nt
CCc1ccc(O)c(CNCCNCc2cc(CC)ccc2O)c1	22	8	91*	86*	47	49	92*
COc1ccc(NC(=O)N(C)C[C@H]2OCCCC[C@@H](C)Oc3ccc(NC(=O)c4ccncc4)cc3C(=O)N([C@@H](C)CO)C[C@@H]2C)cc1	-15	nt	nt	nt	-10	nt	nt
CC1=C(C(=O)OCc2ccc3c(c2)OCO3)C(c2ccc(Cl)cc2)NC(=O)N1 (stereo not given)	nt	-6	53*	12	36	55	29
COCC(=O)N1CC2(C1)CN(C(=O)Cc1ccccc1)[C@@H](CO)c1c2c2ccc(OC)cc2n1C	nt	nt	nt	nt	-5	nt	nt
COc1ccccc1S(=O)(=O)N1CC[C@@H]2[C@@H](CO)Nc3ccc(Br)cc3[C@@H]21	3	nt	nt	nt	1	nt	nt
CO[C@@H]1CN(C)C(=O)c2cc(NC(C)=O)ccc2OC[C@@H](C)N(Cc2cccc(F)c2)C[C@@H]1C	2	nt	nt	nt	4	nt	nt
COc1ccc(-c2nc(-c3ccccn3)no2)cc1	104*	-5	89*	88*	86*	87*	86*
CC(C)(C)OC(=O)[C@H](Cc1ccccc1)NC(=O)c1[nH]cnc1C(=O)Nc1ccc(Cl)cc1	5	-25	85*	32	11	1	29
c1cc2c(cc1C1=NNC(=NC3CC3)SC1)OCCO2	96*	-21	93*	81	79*	95*	91*
COc1ccc(NC(=O)N(C)C[C@H]2Oc3c(NC(=O)c4cc(C)nn4C)cccc3C(=O)N([C@@H](C)CO)C[C@H]2C)cc1	-5	nt	nt	nt	nt	nt	nt
COc1ccc(-c2cnc3c(NC=O)cc(-c4ccccc4)cn23)cc1OC	33	13	23	21	46	nt	nt
